Screening results from PubChem.
An excerpt weighted towards active compounds, which were near 9.5% of everything screened.
NS1 function inh: influenza NS1 inhibition; Potency, µM (highest dose often 46.1 µM); actives 0.4% (n = 270,000); AID 2326; note: actives are rising curves; nearly all actives have a fitted effect of over 50% in size
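Recovery from NS1-induced slow growth read by OD600 in budding yeast switched to galactose assay medium (pH 6.0, -URA) at 1:100 dilution. Compound 23 nl per well; the matching strain lacking NS1 serves as control.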
SARS PLP yeast: SARS-CoV PLP inhibition in yeast; S. cerevisiae expressing SARS-CoV PLpro, growth rescue; Potency, µM (titrated, usually from 32.9 µM), actives largely listed as activators; actives 0.19% (n = 330,000); AID 485353; note: nearly all actives have a fitted effect of over 55% in size
Pf growth 48h: inhibits P. falciparum growth in the first generation, 48 h; Potency, µM (doses to about 28.7 µM), most hits filed as inhibitors; actives 5.9% (n = 310,000); P. falciparum luciferase growth in erythrocytes, 48 h; active = well fitted inhibition curve with a large enough effect; inconclusive = small, poorly fitted or top-dose-only effect, or another doubt; inactive = no such curve, though single readings can be large or run the other way
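Cell-based growth assay: transgenic P. falciparum expressing firefly luciferase, cultured in red cells within RPMI 1640 containing 0.5% w/v Albumax, 24 mM bicarbonate and gentamycin. A drop in luciferase activity indicates inhibition.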
RE007 growth inh: less growth of the S. pombe RE007 Vpr strain; S. pombe RE007 Vpr strain, BacTiter-Glo ATP luminescence, 24 h; actives 0.21% (n = 360,000); AID 651644; Potency, µM (highest dose often 92.2 µM), most hits filed as inhibitors; active = well fitted falling curve with a large enough effect; inconclusive = small, poorly fitted or top-dose-only effect; inactive = no such curve, though single readings can be large or run the other way; note: nearly all actives have a fitted effect of over 50% in size
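Fission yeast RE007 carrying one integrated HIV-1 vpr copy, seeded at OD 0.01 in PMG+AL medium with 23 nL pinned compound. Grown 24 h at 30 degrees; viability read by BacTiter-Glo luminescence after 5 min.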
Pf growth 96h: P. falciparum growth inhibition at 96 hour, primary screen for plastid delayed-death inhibitors; P. falciparum luciferase reporter growth, 96 h; Potency, µM (highest dose often 28.7 µM), most hits filed as inhibitors; actives 6.9% (n = 320,000); AID 504834; active = well fitted inhibition curve with a large enough effect; inconclusive = small, poorly fitted or top-dose-only effect, or another doubt; inactive = no such curve, though single readings can be large or run the other way
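Two parasite generations (96 h, 37 C, 5% CO2) of compound exposure in infected erythrocytes (0.05% parasitemia, 2% hematocrit). Luciferase-reporter P. falciparum; decreased luminescence indicates inhibited growth, aimed at apicoplast-acting delayed death.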
Numbers stand for hits; [ ] = remark or other dose. Unless noted, calls come from the whole dose curve.

`CC(=O)c1c(C)[nH]c(C(=O)NCc2cccc(Cl)c2)c1C` gave SARS PLP yeast inactive, Pf growth 48h inactive, RE007 growth inh inactive and Pf growth 96h inactive.
`COC(=O)Oc1nsnc1N1CCOCC1` gave NS1 function inh inactive, SARS PLP yeast inactive, Pf growth 48h inactive, RE007 growth inh inactive and Pf growth 96h inconclusive.
`COc1ccc(-c2ccc(C#N)c(SCC(=O)Nc3sc4c(c3C#N)CCC4)n2)cc1` gave NS1 function inh inactive, SARS PLP yeast inactive, Pf growth 48h inactive, RE007 growth inh inactive and Pf growth 96h inactive.
Screening Oc1c(N=NC(=S)Nc2ccccc2F)c2ccccc2n1Cc1cccc(Cl)c1 returned SARS PLP yeast inactive, Pf growth 48h inconclusive, RE007 growth inh inactive and Pf growth 96h inactive.
c1ccc(-c2c[n+]3c(n2-c2ccccc2)SCC3)cc1 was read as NS1 function inh inactive, SARS PLP yeast inactive, Pf growth 48h 1.7µM, RE007 growth inh inactive and Pf growth 96h 0.41µM.
Screening O=C1C2CCCN2C(=O)N1CCCCN1CCN(c2cccc(Cl)c2)CC1 (configuration not stated) returned NS1 function inh inactive, SARS PLP yeast inactive, Pf growth 48h inactive, RE007 growth inh inactive and Pf growth 96h 13µM.
`Cc1cc(C=O)c(C)n1-c1cccc(C(=O)O)c1` gave NS1 function inh inactive, SARS PLP yeast inactive, Pf growth 48h inactive, RE007 growth inh inactive and Pf growth 96h inactive.
`Cc1ccc(NC(=O)CC2(CC(=O)O)CCCC2)c(C)c1` gave NS1 function inh inactive, SARS PLP yeast inactive, Pf growth 48h inactive[0.00184 µM], RE007 growth inh inactive and Pf growth 96h 4.1µM.
For C[C@H](CO)N1C[C@H](C)[C@@H](CN(C)S(=O)(=O)c2cn(C)cn2)Oc2c(NS(=O)(=O)c3cccs3)cccc2C1=O the results were SARS PLP yeast inactive and RE007 growth inh inactive.
COc1cccc(NC(=O)Cn2c(=O)n(-c3cc(OC)c(OC)c(OC)c3)c(=O)c3ccccc32)c1 was read as SARS PLP yeast inactive, Pf growth 48h 10µM, RE007 growth inh inactive and Pf growth 96h inconclusive.
Cn1c(=O)n(Cc2ccc(Cl)cc2)c(=O)c2c1nc1n2CCN1Cc1ccco1 was read as NS1 function inh inactive, SARS PLP yeast inactive, Pf growth 48h inconclusive, RE007 growth inh inactive and Pf growth 96h 13µM.
For CCOC(=O)C(C)Oc1ccc(C2NC(=O)NC(C)=C2C(=O)Nc2ccccc2C)cc1 (configuration not stated) the results were NS1 function inh inactive, SARS PLP yeast inactive, Pf growth 48h 10µM, RE007 growth inh inactive and Pf growth 96h inconclusive.
For COc1ccccc1CNS(=O)(=O)CCNCc1ccco1 the results were RE007 growth inh inactive.
For Cc1nc2cc(-c3ccccc3)sc2c(=O)n1N the results were SARS PLP yeast inactive, Pf growth 48h inactive, RE007 growth inh inconclusive and Pf growth 96h inactive.
Screening CC(C)(C)C(=O)N1CCN(c2ccc(NC(=O)c3ccc([N+](=O)[O-])o3)cc2)CC1 returned NS1 function inh inactive, SARS PLP yeast inactive, Pf growth 48h inconclusive, RE007 growth inh inactive and Pf growth 96h 7.4µM.
`O=C(COc1ccccc1)N/N=C/c1ccc(O[C@@H]2O[C@H](CO)[C@@H](O)[C@H](O)[C@H]2O)cc1` gave NS1 function inh inactive, SARS PLP yeast inactive, Pf growth 48h inactive, RE007 growth inh inactive and Pf growth 96h inactive.
C=CCNc1nc(Cl)nc(NC2CCCCC2)n1 was read as NS1 function inh inactive, SARS PLP yeast inactive, Pf growth 48h inactive, RE007 growth inh inactive and Pf growth 96h inactive.
For CCOc1c(Cl)cc(CNCC(C)C)cc1OC the results were NS1 function inh inactive, SARS PLP yeast inactive, RE007 growth inh inactive and Pf growth 96h inactive.
For C=C(C)CN1CCN(S(=O)(=O)c2ccc(C)c(N(C)S(=O)(=O)c3ccc(C)cc3)c2C)CC1 the results were NS1 function inh inactive, SARS PLP yeast inactive, Pf growth 48h 10.4µM, RE007 growth inh inactive and Pf growth 96h inactive.
`S=C(Nc1ccc(Br)cc1Cl)N1CCCC1` gave NS1 function inh inactive, SARS PLP yeast inactive, Pf growth 48h inactive, RE007 growth inh inactive and Pf growth 96h 2.1µM.
Screening COc1ccc(S(=O)(=O)N2CCCCC2)cc1NC(=O)Cc1ccsc1 returned SARS PLP yeast inactive, Pf growth 48h inconclusive, RE007 growth inh inactive and Pf growth 96h 13.1µM.
COc1ccc(C2c3[nH]c4ccccc4c3CCN2C(=O)c2cn3ccccc3n2)c(F)c1 (configuration not stated) was read as NS1 function inh inactive, SARS PLP yeast inactive, Pf growth 48h 15µM, RE007 growth inh inactive and Pf growth 96h inconclusive.
For COCCNC(=O)CN(Cc1ccc(Cl)cc1)S(C)(=O)=O the results were NS1 function inh inactive, SARS PLP yeast inactive, Pf growth 48h inactive and RE007 growth inh inactive.
For CCN(CC(=O)N1CCCC1)S(=O)(=O)c1cc(C)ccc1OC the results were NS1 function inh inactive, SARS PLP yeast inactive, Pf growth 48h inactive, RE007 growth inh inactive and Pf growth 96h inactive.
Screening COC(=O)C1=NN(c2ccccc2)C2(S1)SC(C(C)=O)=C(C)N2c1ccccc1 (configuration not stated) returned NS1 function inh inactive, SARS PLP yeast inactive, Pf growth 48h inconclusive, RE007 growth inh inactive and Pf growth 96h inactive.
`O=C(Nc1cccc(Cl)c1)C1C2C=CC3(O2)C1C(=O)N(CCN1CCCCC1)C3C(=O)NC1CCCCC1` (configuration not stated) gave NS1 function inh inactive, SARS PLP yeast inactive, Pf growth 48h inconclusive, RE007 growth inh inactive and Pf growth 96h 5.22µM.
CN1CCN(CCCBr)CC1 was read as NS1 function inh inactive.
O=[N+]([O-])c1ccc(O)c(/C=N/Nc2ccccn2)c1 was read as NS1 function inh inactive, SARS PLP yeast inconclusive, Pf growth 48h 2.9µM, RE007 growth inh inconclusive and Pf growth 96h inconclusive.
`O=C1C(NS(=O)(=O)c2ccccc2)=C(N2CCN(c3ccc(F)cc3)CC2)C(=O)c2ccccc21` gave NS1 function inh inactive, SARS PLP yeast inactive, Pf growth 48h 13µM, RE007 growth inh inactive and Pf growth 96h inconclusive.
C/C(N)=C(/C#N)C(=O)CSc1nnc(Nc2ccccc2C)s1 was read as NS1 function inh inactive, SARS PLP yeast inactive, Pf growth 48h inactive, RE007 growth inh inactive and Pf growth 96h 7.4µM.
